Assay results: PubChem BioAssay AID731 (The Scripps Research Institute Molecular Screening Center, 2007)
Among all 200,000 compounds or so, about 520 (0.26%) were called active. No stated cut-off is given here; in the data, active means activation above about 23%; inactive means the rest. The entries come from a sample that favours actives as a whole.

Target: Peroxisome proliferator-activated receptor gamma (Homo sapiens) (UniProt P37231)
Assay: PPARgamma agonists recruiting SRC-3 coactivator, primary screen, biochemical (AID 731);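 further: 0% = DMSO and 100% = reference agonist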
Conditions: biochemical PPARgamma/SRC-3 coactivator recruitment assay; at 8 µM; stronger effect = higher value

Chain of Peroxisome proliferator-activated receptor gamma (Homo sapiens) (P37231 whole entry, looked up): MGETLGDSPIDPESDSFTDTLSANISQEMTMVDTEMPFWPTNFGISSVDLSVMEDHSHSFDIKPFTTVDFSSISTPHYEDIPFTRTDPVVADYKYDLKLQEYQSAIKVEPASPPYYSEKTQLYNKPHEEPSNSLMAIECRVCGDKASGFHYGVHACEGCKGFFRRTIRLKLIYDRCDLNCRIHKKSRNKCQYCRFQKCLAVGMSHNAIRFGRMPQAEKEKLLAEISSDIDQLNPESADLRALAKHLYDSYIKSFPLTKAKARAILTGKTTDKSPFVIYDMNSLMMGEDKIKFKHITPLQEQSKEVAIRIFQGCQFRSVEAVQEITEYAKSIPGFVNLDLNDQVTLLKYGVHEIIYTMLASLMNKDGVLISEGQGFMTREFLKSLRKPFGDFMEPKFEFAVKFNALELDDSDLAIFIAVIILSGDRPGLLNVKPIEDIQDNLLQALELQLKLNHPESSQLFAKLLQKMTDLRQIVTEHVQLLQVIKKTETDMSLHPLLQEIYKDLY

activation, inactive:
COCCn1c(Cc2cccn2C)nnc1SCC(=O)Nc1nccs1 4.15%
COc1ccc(/C=C/C(=O)NC(=S)NN2CCCCC2c2cccnc2)cc1 (centres undefined) -0.5%
O=C(NCc1ccccc1)C1=C[C@@H](C2CCCCC2)C[C@@H](OCc2ccc(CO)cc2)O1 -1.47%
Cc1ccccc1C1=N/C(=C/c2cccnc2)C(=O)O1 5.51%
CCN(CC)c1ccc2cc(C(=O)O)c(=O)oc2c1 1.62%
COc1cc(NC(=O)c2cc([N+](=O)[O-])ccc2Br)ccc1NC(=O)c1ccco1 -4.35%
CN(C)c1ccc(C(=S)N2CCN(C(=S)Nc3ccc(Cl)cc3)CC2)cc1 2.08%
COc1ccc(/C(O)=C2\C(=O)C(=O)N(Cc3ccco3)C2c2ccc(OC)cc2OC)cc1 (centres undefined) 8.22%
O=C(/C=C/c1ccc(Cl)cc1Cl)NCc1ccco1 -0.09%
CCCCn1nc(C(=O)Nc2ccc(S(=O)(=O)Nc3ncccn3)cc2)c2ccccc2c1=O 2.84%
COCCN(C(=O)CCC(=O)Nc1nccs1)C(C(=O)NC(C)(C)C)c1ccc(Cl)cc1 (centres undefined) 8.27%
CCN(/N=C/c1ccc(N(C)C)cc1)c1nc2ccccc2[nH]1 16.6%
COc1ccc(N2C(=O)CC(SC(C)C)C2=O)cc1 (centres undefined) -1.07%
O=C(NCc1ccco1)C(=O)c1cn(CC(=O)N2CCCCCC2)c2ccccc12 4.6%
O=C(CN1CCN(c2ncccn2)CC1)Nc1ccccc1C(F)(F)F -0.44%
Cc1ccc(NC(=O)c2sc3nc(N)c(C#N)cc3c2N)cc1 1.84%
C/C(=N\NS(=O)(=O)c1ccc(Cl)cc1)c1ccc(NC(=O)c2ccco2)cc1 7.63%
CCN(CC(=O)NCc1cccs1)C(=O)c1ccccc1F 1.34%
c1ccc(Cc2cc[n+](Cc3ccccc3)cc2)cc1 1.56%
CC(=O)Oc1ccc2c(C)c(CC(C)O)c(=O)oc2c1 (centres undefined) -4.46%
Cc1cc(O)c(NC(=O)c2ccc(C)c([N+](=O)[O-])c2)cc1C -0.67%
Cc1cccc(OP(=O)(Nc2c(C)n(C)n(-c3ccccc3)c2=O)Oc2cccc(C)c2)c1 2.47%
Cn1c(C(=O)OC(C(=O)NC2CCCCC2)c2ccccn2)cc2sccc21 (centres undefined) 0.71%
N#C/C(=C(\O)C(F)(F)F)c1nnc2n1CCCCC2 -0.75%
COc1cc(OC)c(-n2cc(-c3ccc(Cl)cc3)[nH]c2=O)cc1Cl 2.05%
Cc1ccccc1-c1n[nH]c(=S)n1C 2.22%
N/C(=N\OC(=O)c1ccc([N+](=O)[O-])cc1)c1ccccn1 -2.22%
CCOc1ccc(/C=N/NC(=O)C(C)Sc2ccccn2)cc1OCC (centres undefined) 4.85%
CC(=O)N1CC(C)c2scc(C)[n+]2-c2ccccc21 (centres undefined) 0.84%
CCN(CC)S(=O)(=O)c1ccc(Cl)c(C(=O)NC(C)C(c2cccs2)N2CCCC2)c1 (centres undefined) 5.06%
CN1CCC(OC(=O)COc2ccc(Cl)cc2Cl)CC1 -2.65%
C=CCNC(=O)CSc1nc2sc(C)c(C)c2c(=O)[nH]1 -3.68%
Cc1cccc(N2C(=O)CC(SC(N)=Nc3ccccc3)C2=O)c1 (centres undefined) -7.93%
O=C(/C=C/Nc1ccccc1OC(F)(F)F)C(F)(F)F 1.89%
CCN(CC)CCCNC(=O)c1cc(-c2cccc(Cl)c2)on1 -5.33%
CCN(CC)CCCNC(=O)CCc1ccccc1 4%
COc1ccc(/C=N/Nc2ncnc3sc4c(c23)CCCC4)cc1O -0.73%
NNC(=O)C1CC(O)CN1S(=O)(=O)c1ccc(Cl)cc1 (centres undefined) 8.66%
Cn1c(-c2sccc2OCc2cccc(C(F)(F)F)c2)n[nH]c1=S 4.56%
CCOC(=O)c1ccc(COC(=O)CCc2nc(-c3ccccc3)c(-c3ccccc3)o2)cc1 -0.63%
O=C(O)COc1ccc(/C=N/O)cc1Br 3.92%
COc1ccc(-n2nc3c(c2NC(=O)c2ccc(N4C(=O)CCC4=O)cc2)CSC3)cc1 2.03%
COc1ccc(N2CCN(CCCNC(=O)C3CCN(S(=O)(=O)N4CCOCC4)CC3)CC2)cc1 -2.17%
O=C(/C=C/c1cn(-c2ccccc2)nc1-c1ccc2c(c1)OCCO2)NCCCN1CCOCC1 5.25%
NS(=O)(=O)c1ccc(CCNC(=O)c2ccc([N+](=O)[O-])cc2[N+](=O)[O-])cc1 6.7%
CC(=O)Cc1nsc(NC(=O)c2ccc(Cl)cc2Cl)n1 -0.15%
Cc1cc(=O)oc(C)c1C(=O)NCCN(C)Cc1ccccc1 1.75%
CC(=O)NS(=O)(=O)c1ccc(NC(=O)C2C3C=CC(C3)C2C(=O)O)cc1 (centres undefined) 0.92%
CCc1nnc(NC(=O)[C@@H](NC(=O)c2cccc(C)c2)C(C)C)s1 -2.92%
Cc1ccc(N2C(=O)C3C(c4ccccc4)(C2=O)C3(c2ccccc2)c2ccccc2)cc1 (centres undefined) -5.3%
COc1ccc(S(=O)(=O)N2CCOCC2)c(C)c1C 13.6%
CN(Cc1cccc2ncccc12)C(=O)CC1C(=O)NCCN1Cc1ccc(F)cc1 (centres undefined) -0.7%
O=C(/C=C/Nc1ccccc1)c1cnc(-c2ccccc2)s1 -4.1%
CCn1c(=O)cc(SCC(=O)NCCC2=CCCCC2)c2ccccc21 10.5%
CC(C)C(c1nnnn1C(C)(C)C)N1CCN(Cc2cccnc2)CC1 (centres undefined) 4.42%
O=C(C1=C[C@H](c2ccc(C(F)(F)F)cc2)C[C@H](OCc2ccc(CO)cc2)O1)N1CCN(Cc2ccccc2)CC1 5.31%
O=C(CNC(=O)C(c1ccccc1)c1ccccc1)N/N=C\c1ccc2c(c1)OCO2 -7.73%
O=C(Nc1ccc2c(c1)CCC2)c1ccc(Br)s1 0.47%
COCCNC(=O)CCCn1c(=O)c2ccccc2n(Cc2cccc([N+](=O)[O-])c2)c1=O 2.44%
COc1cccc(NC(=O)c2ccc(S(=O)(=O)N(C)C)cc2)c1 -1.26%
Cc1ccc2cc(C#N)c(NCCNC(=S)NCCCN3CCOCC3)nc2c1 1.37%
CCOC(=O)N1CCC(NC(=O)COc2cc(=O)n(C)c3ccccc23)CC1 -2.51%
CCC(C)N(C)C1CCN(C(=S)Nc2ccc(OC)cc2)CC1 (centres undefined) -0.62%
O=C(Cn1c(N2CCN(C/C=C/c3ccccc3)CC2)nc2ccccc21)c1ccccc1 6.67%
O=C(O)CCCCOn1ccnc1 -4.37%
CCO/N=C(/C)c1c(O)cc(-c2ccccc2)n(-c2ccccc2)c1=O 0.18%
O=C(C1CCN(C2CCN(Cc3ccc4cc(F)ccc4n3)CC2)CC1)N1CCCC1 3.24%
Cc1ccccc1N/C(SCc1ccc(Cl)cc1)=C(/C#N)C(N)=O -0.24%
COc1ccccc1C1/C(=C(/O)c2ccc(C)cc2)C(=O)C(=O)N1Cc1ccco1 (centres undefined) -1.85%
O=C(COC(=O)/C(=C/c1cccs1)c1cccs1)NCc1ccccc1Cl 3.76%
CN1CCN(C(=O)/C(=C\c2cccs2)NC(=O)c2cccs2)CC1 -1.89%
COc1ccccc1N1CCN(/N=C\C(Br)=C\c2ccccc2)CC1 0.45%
Cc1ccc(C2C3=C(Nc4[nH]n(-c5ccccc5)c(=O)c42)c2ccccc2C3=O)cc1 (centres undefined) 1.23%
Cn1cc(-c2ccccc2)cc(C#N)c1=O 1.51%
Cc1ccc(C2=NN(C(=O)COc3ncnc4ccccc34)C(c3ccco3)C2)cc1 (centres undefined) 6.22%
COc1ccc(-c2nnco2)cc1OC -2.7%
CCNCCC(=O)N1c2ccccc2Sc2ccc(NC(=O)OCC)cc21 -12.4%
Cc1c(Cc2ccccc2)c(=O)oc2cc(OCC(N)=O)ccc12 1.07%
CCc1nnc(NC(=O)Cc2cccs2)s1 0.13%
CCn1nc(C)c(CN2CCN(Cc3ccc(OC)c(C)c3C)C(CCO)C2)c1C (centres undefined) -0.59%
Cc1nc(SCC(=O)N2CC(=O)Nc3ccccc32)c2c(C)c(C)sc2n1 7.47%
CC(=O)c1ccc(-n2nnnc2SCC(=O)N2CCN(C(=O)c3ccco3)CC2)cc1 0.9%
Cc1cc[n+](-c2[nH]c(=O)sc2/C=N/NC(=O)c2ccccc2[O-])cc1C 1.17%
O=S(=O)(c1ccc(F)cc1)N1CCN(C(=S)NC2CCCC2)CC1 1.45%
CCOC(=O)CNC(=O)CSc1ccc2nnc(-c3cccnc3)n2n1 -2.1%
Cc1cccc2cc(C#N)c(N3CCCC3)nc12 -13.8%
O=C(Nc1cccc(C(F)(F)F)c1)c1cnccn1 12.3%
CCc1ccc(NC(=O)C(=O)N/N=C(\C)CC(=O)NCCOC)cc1 0.12%
CC(C)Cn1c(N2CCN(C(=O)/C=C/c3ccccc3)CC2)nc2ccccc21 9.26%

activation, active:
Cn1c(=O)cc(SCC(=O)N2CCN(C(=O)c3ccco3)CC2)c2ccccc21 82.2%
Cn1c(-c2sc3cc(C(F)(F)F)cnc3c2-c2ccccc2)n[nH]c1=S 50%
CCc1nnc(NS(=O)(=O)c2ccc(NC(=S)NC(=O)/C=C/c3cccs3)cc2)s1 22.6%
O=C(O)Cc1sc(-c2ccccc2)nc1-c1cccs1 25.3%
CCN(CCCNC(=O)CSc1cc(=O)n(C)c2cc(Cl)ccc12)Cc1ccccc1 42.4%
